The target in assay [1] is human Serotonin, 5-Hydroxytryptamine Receptor 5A (5HT5A), HTR5A (gene 3361) (UniProt P47898). Briefly: NVS_GPCR_h5HT5A: NovaScreen (NVS) G Protein-Coupled Receptor Assay for human Serotonin, 5-Hydroxytryptamine Receptor 5A (5HT5A) (AID 2283251). The method, boiled down: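 Cell-free radioligand displacement binding on HEK293-derived membrane protein, 1 h incubation, filter-based scintillation counting. Primary screen in duplicate at 25 uM, actives followed in concentration series; loss of signal fitted versus DMSO.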
Sequence of human Serotonin, 5-Hydroxytryptamine Receptor 5A (5HT5A), HTR5A (gene 3361) (P47898 whole entry, looked up): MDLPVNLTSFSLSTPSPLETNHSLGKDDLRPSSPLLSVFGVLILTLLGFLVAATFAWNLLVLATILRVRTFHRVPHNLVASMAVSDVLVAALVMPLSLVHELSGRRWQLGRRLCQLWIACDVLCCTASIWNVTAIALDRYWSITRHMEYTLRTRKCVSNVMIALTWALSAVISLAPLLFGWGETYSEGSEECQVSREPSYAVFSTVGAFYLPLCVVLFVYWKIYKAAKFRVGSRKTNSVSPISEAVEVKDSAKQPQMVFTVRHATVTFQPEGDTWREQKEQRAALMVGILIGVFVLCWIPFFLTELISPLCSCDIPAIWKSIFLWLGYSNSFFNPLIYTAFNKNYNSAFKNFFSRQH

The target of assay [2] is human Dopamine Receptor D4.4 (DRD4.4), DRD4 (gene 1815) (UniProt P21917). Briefly: NVS_GPCR_hDRD4.4: NovaScreen (NVS) G Protein-Coupled Receptor Assay for human Dopamine Receptor D4.4 (DRD4.4) (AID 2283264). The method, boiled down: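 Radioligand displacement on human DRD4.4 from CHO-derived membranes, 1 hour incubation, bound counts read by filtration and scintillation. Primary screen in duplicate at 25 uM; actives followed up in concentration series.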
Sequence of human Dopamine Receptor D4.4 (DRD4.4), DRD4 (gene 1815) (P21917 whole entry, looked up): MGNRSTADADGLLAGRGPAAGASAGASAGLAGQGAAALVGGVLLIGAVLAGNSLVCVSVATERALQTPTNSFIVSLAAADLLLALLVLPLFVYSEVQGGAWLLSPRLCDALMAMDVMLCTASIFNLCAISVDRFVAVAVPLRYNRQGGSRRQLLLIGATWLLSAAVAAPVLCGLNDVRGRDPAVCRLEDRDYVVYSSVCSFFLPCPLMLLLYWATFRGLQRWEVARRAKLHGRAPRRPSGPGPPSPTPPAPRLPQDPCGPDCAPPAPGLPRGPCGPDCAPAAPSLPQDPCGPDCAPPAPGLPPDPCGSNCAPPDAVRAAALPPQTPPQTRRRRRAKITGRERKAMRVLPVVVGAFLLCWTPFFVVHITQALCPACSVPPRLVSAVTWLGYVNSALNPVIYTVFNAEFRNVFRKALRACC

Assay [3] concerns the target human Dopamine Receptor D2 (DRD2), DRD2 (gene 1813) (UniProt P14416). Description: NVS_GPCR_hDRD2s: NovaScreen (NVS) G Protein-Coupled Receptor Assay for human Dopamine Receptor D2 (DRD2) (AID 2283266). In short, it runs like this: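 Radioligand displacement used human DRD2 membranes extracted from CHO cells and was read by filter-based scintillation counting after 1.5 hours. Primary screening was in duplicate at 25 uM. Loss of signal versus DMSO was fitted, with concentration series in follow-up.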

Assay [4] has as its target human Adenosine A2a Receptor (AdoRA2a), ADORA2A (gene 135) (UniProt P29274). Description: NVS_GPCR_hAdoRA2a: NovaScreen (NVS) G Protein-Coupled Receptor Assay for human Adenosine A2a Receptor (AdoRA2a) (AID 2283256). The method, boiled down:
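Radioligand displacement on HEK293-derived membrane protein, cell-free; filter-based scintillation counting 1.5 hours after dosing, loss of signal vs DMSO. Single-point duplicate screen at 25 uM, actives retested in concentration series.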

For assay [5], the target named is human Endothelin Receptor Type A (ETA), EDNRA (gene 1909) (UniProt P25101). Description: NVS_GPCR_hETA: NovaScreen (NVS) G Protein-Coupled Receptor Assay for human Endothelin Receptor Type A (ETA) (AID 2283265). The method, boiled down: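 Cell-free radioligand displacement using SH-SY5Y-derived protein, 3 h incubation, filter-based scintillation counting. Primary screen in duplicate at 25 uM; actives then run in concentration-response up to 50 uM; loss of binding fitted versus DMSO.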

Assay [6] deals with guinea pig Muscarinic, Peripheral (Mperiperal) Receptor, Non-selective Binding, gene 100379235. Description: NVS_GPCR_gMPeripheral_NonSelective: NovaScreen (NVS) G Protein-Coupled Receptor Assay for guinea pig Muscarinic, Peripheral (Mperiperal) Receptor, Non-selective Binding (AID 2283250). In short, it runs like this: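 Guinea pig bladder membranes, radioligand binding read 1 h after dosing by filter scintillation counting; loss of signal vs DMSO. Primary duplicate screen at 25 uM, then concentration-response up to 50 uM.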

Assay [7] has as its target guinea pig Opioid, Kappa 1 Receptor (OpiateK), OPRK1 (gene 100135587) (UniProt P41144). Description: NVS_GPCR_gOpiateK: NovaScreen (NVS) G Protein-Coupled Receptor Assay for guinea pig Opioid, Kappa 1 Receptor (OpiateK) (AID 2283252).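 Note: radioligand displacement from kappa opioid receptor in guinea pig cerebellar membranes; active means reduced radioligand binding relative to DMSO.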 In short, it runs like this:
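Signal is scintillation counts of filter-trapped radioligand bound to guinea pig cerebellar membrane receptor, measured 2 hours post-dosing. Activity is loss of binding versus DMSO, first at 25 uM in duplicate, then as concentration series for actives.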

The test system of assay [8] is bovine Histamine 1 Receptor (H1), gene 281231. Description: NVS_GPCR_bH1: NovaScreen (NVS) G Protein-Coupled Receptor Assay for bovine Histamine 1 Receptor (H1) (AID 2283246). In short, it runs like this: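 Radioligand displacement on bovine cerebellar membranes, 1 h after dosing, filter-based scintillation read-out; loss of signal vs DMSO. Duplicate single-concentration screen at 25 uM, then concentration-response up to 50 uM for hits.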

The target of assay [9] is human Serotonin, 5-Hydroxytryptamine Receptor 2A (5HT2A), HTR2A (gene 3356) (UniProt P28223). Briefly: NVS_GPCR_h5HT2A: NovaScreen (NVS) G Protein-Coupled Receptor Assay for human Serotonin, 5-Hydroxytryptamine Receptor 2A (5HT2A) (AID 2283249). In short, it runs like this:
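Human cortex membranes, cell-free radioligand binding; filter-based scintillation read 1.5 h after dosing. Duplicate screen at 25 uM first; displacement of specific binding (loss of signal) versus DMSO.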

The target in assay [10] is human Serotonin, 5-Hydroxytryptamine Receptor 6 (5HT6), HTR6 (gene 3362) (UniProt P50406). Briefly: NVS_GPCR_h5HT6: NovaScreen (NVS) G Protein-Coupled Receptor Assay for human Serotonin, 5-Hydroxytryptamine Receptor 6 (5HT6) (AID 2283253). In short, it runs like this: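 Radioligand binding to 5HT6 in HEK293-derived membranes, cell-free, 1 h after dosing; bound ligand measured by filter-based scintillation counting. Primary screen in duplicate at 25 uM; actives retested in concentration series.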

Assay [11] deals with human Serotonin, 5-Hydroxytryptamine Receptor 7 (5HT7), HTR7 (gene 3363) (UniProt P34969). Description: NVS_GPCR_h5HT7: NovaScreen (NVS) G Protein-Coupled Receptor Assay for human Serotonin, 5-Hydroxytryptamine Receptor 7 (5HT7) (AID 2283255).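 Note: hits reduce specific radioligand binding relative to DMSO.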 The method, boiled down:
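Radioligand displacement on membranes from CHO cells expressing human 5HT7, 1 h incubation, filter-based scintillation counting. Primary screen used a single 25 uM concentration in duplicate; actives were followed up in concentration series.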

Assay [12] has as its target human Adrenergic, Alpha 2A Receptor (Adra2A), ADRA2A (gene 150) (UniProt P08913). Description: NVS_GPCR_hAdra2A: NovaScreen (NVS) G Protein-Coupled Receptor Assay for human Adrenergic, Alpha 2A Receptor (Adra2A) (AID 2283257). The method, boiled down:
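Radioligand filter-binding was run on HT29-derived membranes, cell-free, read by scintillation counting 1 h after dosing. Primary screening was in duplicate at 25 uM, with concentration series in follow-up. Loss of signal versus DMSO indicates displacement.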

Assay [13] deals with human Adrenergic, Beta 1 Receptor (Adrb1), ADRB1 (gene 153) (UniProt P08588). Description: NVS_GPCR_hAdrb1: NovaScreen (NVS) G Protein-Coupled Receptor Assay for human Adrenergic, Beta 1 Receptor (Adrb1) (AID 2283258). In short, it runs like this: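 Cell-free radioligand displacement on receptor from human neuroepithelioma cells; 2 h after dosing, filter-based scintillation counting. Primary screen in duplicate at 25 uM, actives retested in concentration series; loss of signal vs DMSO baseline.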
Sequence of human Adrenergic, Beta 1 Receptor (Adrb1), ADRB1 (gene 153) (P08588 whole entry, looked up): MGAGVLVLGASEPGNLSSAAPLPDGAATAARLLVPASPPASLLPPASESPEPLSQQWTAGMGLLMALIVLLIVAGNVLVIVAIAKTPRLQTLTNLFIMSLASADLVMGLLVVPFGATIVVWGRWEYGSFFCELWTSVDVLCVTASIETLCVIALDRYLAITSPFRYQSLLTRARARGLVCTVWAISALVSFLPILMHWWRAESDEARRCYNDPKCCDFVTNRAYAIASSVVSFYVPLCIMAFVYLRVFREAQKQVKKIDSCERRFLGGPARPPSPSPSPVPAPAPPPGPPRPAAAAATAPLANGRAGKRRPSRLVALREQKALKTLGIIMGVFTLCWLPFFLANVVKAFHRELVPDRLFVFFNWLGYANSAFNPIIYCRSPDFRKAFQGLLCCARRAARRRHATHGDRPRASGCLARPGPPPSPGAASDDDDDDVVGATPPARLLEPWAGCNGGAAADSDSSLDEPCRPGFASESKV

Assay [14] concerns the target human Adrenergic, Alpha 2c Receptor (Adra2C), ADRA2C (gene 152) (UniProt P18825). Description: NVS_GPCR_hAdra2C: NovaScreen (NVS) G Protein-Coupled Receptor Assay for human Adrenergic, Alpha 2c Receptor (Adra2C) (AID 2283259). The method, boiled down: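 Radioligand binding on Sf9-expressed receptor membranes, 1 h after chemical dosing, filter-based scintillation read-out. Loss of binding fitted positively versus DMSO; primary duplicate screen at 25 uM, actives retested in concentration series.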

The target in assay [15] is Beta-2 adrenergic receptor (Homo sapiens) (UniProt P07550). Description: NVS_GPCR_hAdrb2: NovaScreen (NVS) G Protein-Coupled Receptor Assay for human Adrenergic, Beta 2 Receptor (Adrb2) (AID 2283261). In short, it runs like this: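 Filter-based radioligand binding using receptor prepared from CHO cells, 1 h incubation, scintillation counting. Primary screen in duplicate at 25 uM, actives retested in concentration series; loss of binding relative to DMSO.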
Sequence of Beta-2 adrenergic receptor (Homo sapiens) (P07550 whole entry, looked up): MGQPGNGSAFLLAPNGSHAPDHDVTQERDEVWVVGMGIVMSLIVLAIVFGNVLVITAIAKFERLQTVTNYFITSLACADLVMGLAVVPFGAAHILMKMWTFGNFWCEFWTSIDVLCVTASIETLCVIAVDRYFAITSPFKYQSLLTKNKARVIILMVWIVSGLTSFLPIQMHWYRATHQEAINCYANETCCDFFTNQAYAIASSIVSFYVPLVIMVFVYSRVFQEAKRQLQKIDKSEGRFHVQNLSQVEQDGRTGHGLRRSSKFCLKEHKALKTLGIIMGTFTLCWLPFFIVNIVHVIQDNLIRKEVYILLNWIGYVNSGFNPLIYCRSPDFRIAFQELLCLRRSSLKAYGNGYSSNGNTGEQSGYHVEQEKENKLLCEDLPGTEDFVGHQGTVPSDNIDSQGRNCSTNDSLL

For assay [16], the system named is guinea pig Leukotriene B4 Receptor (LTB4), gene 100379538. Description: NVS_GPCR_gLTB4: NovaScreen (NVS) G Protein-Coupled Receptor Assay for guinea pig Leukotriene B4 Receptor (LTB4) (AID 2283247). The method, boiled down: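 Radioligand displacement on guinea pig spleen membranes, filter-based scintillation counting 2 h after dosing. Primary duplicate single point at 25 uM; hits over threshold (e.g. 30% inhibition) run in concentration-response up to 50 uM, DMSO baseline.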

In assay [17] the target is human Adrenergic, Beta 3 Receptor (Adrb3), ADRB3 (gene 155) (UniProt P13945). Briefly: NVS_GPCR_hAdrb3: NovaScreen (NVS) G Protein-Coupled Receptor Assay for human Adrenergic, Beta 3 Receptor (Adrb3) (AID 2283262). The method, boiled down: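 Membranes from SK-N-MC cells pretreated with isoproterenol and 8-bromo-cAMP were used in a radioligand competitive displacement binding assay. Binding was read by filter-based scintillation counting 1 hour after dosing. Primary screening was in duplicate at 25 uM, with concentration series in follow-up.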
Sequence of human Adrenergic, Beta 3 Receptor (Adrb3), ADRB3 (gene 155) (P13945 whole entry, looked up): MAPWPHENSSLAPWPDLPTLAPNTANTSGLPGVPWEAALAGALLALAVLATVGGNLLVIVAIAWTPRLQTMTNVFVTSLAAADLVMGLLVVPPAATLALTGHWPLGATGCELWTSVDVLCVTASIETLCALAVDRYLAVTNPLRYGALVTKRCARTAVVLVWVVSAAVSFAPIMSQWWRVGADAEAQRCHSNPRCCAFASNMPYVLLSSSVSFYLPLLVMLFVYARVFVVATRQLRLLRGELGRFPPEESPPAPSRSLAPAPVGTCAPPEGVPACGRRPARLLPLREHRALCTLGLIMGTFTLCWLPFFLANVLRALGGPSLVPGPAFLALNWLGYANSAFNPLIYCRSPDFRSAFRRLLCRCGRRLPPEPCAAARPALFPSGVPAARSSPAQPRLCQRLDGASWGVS

Assay [18] deals with guinea pig Leukotriene D4 Receptor (LTD4), CYSLTR1 (gene 100135514) (UniProt Q2NNR5). Description: NVS_GPCR_gLTD4: NovaScreen (NVS) G Protein-Coupled Receptor Assay for guinea pig Leukotriene D4 Receptor (LTD4) (AID 2283248). In short, it runs like this:
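Radioligand displacement on guinea pig lung membranes, 1 h incubation, filtration and scintillation counting; DMSO as negative control. Duplicate 25 uM primary screen, then singleton concentration-response up to 50 uM.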

The target of assay [19] is human Adenosine A1 Receptor (AdoRA1), ADORA1 (gene 134) (UniProt P30542). Briefly: NVS_GPCR_hAdoRA1: NovaScreen (NVS) G Protein-Coupled Receptor Assay for human Adenosine A1 Receptor (AdoRA1) (AID 2283254). In short, it runs like this:
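Hum. cortical membranes + radioligand, cmpd 1 h; filtration, scintillation count. Readout = decrease vs DMSO. Primary 25 uM dup; hits → conc. series.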

Molecules are shown by their SMILES. Inconclusive results are not listed. The source made the active and inactive calls. Rule for the calls: active = hit-call score of the fitted dose curve at least 0.9, where 1 is the maximum; inconclusive = response in the unintended direction; inactive = score below 0.9.

This is an account of results in PubChem BioAssay (EPA / NIEHS).

Sequence of human Adenosine A2a Receptor (AdoRA2a), ADORA2A (gene 135) (P29274 whole entry, looked up): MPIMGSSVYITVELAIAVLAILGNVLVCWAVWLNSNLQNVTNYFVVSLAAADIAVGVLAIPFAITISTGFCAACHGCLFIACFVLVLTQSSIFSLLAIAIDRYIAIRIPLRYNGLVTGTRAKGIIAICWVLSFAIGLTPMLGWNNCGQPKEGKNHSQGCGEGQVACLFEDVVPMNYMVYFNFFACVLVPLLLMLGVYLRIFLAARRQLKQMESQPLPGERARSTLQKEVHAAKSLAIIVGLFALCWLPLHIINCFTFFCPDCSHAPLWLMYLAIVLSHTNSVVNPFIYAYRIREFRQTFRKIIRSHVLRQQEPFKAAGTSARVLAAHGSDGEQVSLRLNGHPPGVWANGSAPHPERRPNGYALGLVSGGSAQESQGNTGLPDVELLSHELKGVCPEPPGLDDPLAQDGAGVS
Sequence of human Adrenergic, Alpha 2c Receptor (Adra2C), ADRA2C (gene 152) (P18825 whole entry, looked up): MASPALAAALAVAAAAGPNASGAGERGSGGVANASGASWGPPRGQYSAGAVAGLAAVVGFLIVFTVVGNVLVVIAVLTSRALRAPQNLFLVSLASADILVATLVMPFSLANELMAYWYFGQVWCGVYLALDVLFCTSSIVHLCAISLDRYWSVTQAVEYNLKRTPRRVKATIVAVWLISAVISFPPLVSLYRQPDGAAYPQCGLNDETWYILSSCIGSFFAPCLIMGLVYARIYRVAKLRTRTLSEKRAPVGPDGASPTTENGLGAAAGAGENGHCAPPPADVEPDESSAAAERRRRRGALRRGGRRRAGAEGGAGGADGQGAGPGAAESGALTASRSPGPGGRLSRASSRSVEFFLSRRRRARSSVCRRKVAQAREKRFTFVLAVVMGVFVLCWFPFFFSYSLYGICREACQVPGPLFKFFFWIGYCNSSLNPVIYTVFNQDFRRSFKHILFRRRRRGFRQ
Sequence of guinea pig Opioid, Kappa 1 Receptor (OpiateK), OPRK1 (gene 100135587) (P41144 whole entry, looked up): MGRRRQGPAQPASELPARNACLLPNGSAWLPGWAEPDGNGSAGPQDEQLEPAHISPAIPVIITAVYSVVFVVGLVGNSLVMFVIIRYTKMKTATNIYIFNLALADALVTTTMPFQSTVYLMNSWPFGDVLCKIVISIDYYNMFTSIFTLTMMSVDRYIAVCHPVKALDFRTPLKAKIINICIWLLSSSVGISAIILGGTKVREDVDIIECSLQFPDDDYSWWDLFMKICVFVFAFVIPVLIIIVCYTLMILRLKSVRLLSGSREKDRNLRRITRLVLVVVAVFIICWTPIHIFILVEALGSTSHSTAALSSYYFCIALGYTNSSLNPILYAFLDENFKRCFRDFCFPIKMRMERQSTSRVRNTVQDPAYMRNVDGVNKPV
Sequence of human Dopamine Receptor D2 (DRD2), DRD2 (gene 1813) (P14416 whole entry, looked up): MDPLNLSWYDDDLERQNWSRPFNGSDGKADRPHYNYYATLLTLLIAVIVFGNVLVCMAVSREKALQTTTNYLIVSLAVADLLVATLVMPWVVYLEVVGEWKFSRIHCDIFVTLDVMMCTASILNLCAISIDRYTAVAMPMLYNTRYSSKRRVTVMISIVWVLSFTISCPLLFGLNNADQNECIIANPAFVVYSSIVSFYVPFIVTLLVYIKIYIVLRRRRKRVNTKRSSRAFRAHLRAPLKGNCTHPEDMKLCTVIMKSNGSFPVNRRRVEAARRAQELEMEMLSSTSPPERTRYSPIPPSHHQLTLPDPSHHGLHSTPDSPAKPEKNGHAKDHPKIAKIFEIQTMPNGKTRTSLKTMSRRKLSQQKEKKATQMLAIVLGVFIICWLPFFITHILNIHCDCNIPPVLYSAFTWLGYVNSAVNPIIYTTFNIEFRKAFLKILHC
Sequence of human Serotonin, 5-Hydroxytryptamine Receptor 7 (5HT7), HTR7 (gene 3363) (P34969 whole entry, looked up): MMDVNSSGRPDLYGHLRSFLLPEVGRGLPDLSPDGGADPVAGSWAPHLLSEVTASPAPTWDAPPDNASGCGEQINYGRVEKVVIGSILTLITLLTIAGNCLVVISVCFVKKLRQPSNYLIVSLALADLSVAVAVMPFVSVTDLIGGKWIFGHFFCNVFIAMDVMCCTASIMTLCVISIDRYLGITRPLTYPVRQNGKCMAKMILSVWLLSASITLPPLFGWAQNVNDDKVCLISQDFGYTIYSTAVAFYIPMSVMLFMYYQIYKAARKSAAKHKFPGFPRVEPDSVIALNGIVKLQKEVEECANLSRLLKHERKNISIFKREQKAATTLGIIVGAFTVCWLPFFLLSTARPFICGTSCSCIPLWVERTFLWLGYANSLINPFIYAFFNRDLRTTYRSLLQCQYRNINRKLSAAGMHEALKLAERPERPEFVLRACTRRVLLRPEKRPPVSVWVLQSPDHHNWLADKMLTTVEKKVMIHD
Sequence of guinea pig Leukotriene D4 Receptor (LTD4), CYSLTR1 (gene 100135514) (Q2NNR5 whole entry, looked up): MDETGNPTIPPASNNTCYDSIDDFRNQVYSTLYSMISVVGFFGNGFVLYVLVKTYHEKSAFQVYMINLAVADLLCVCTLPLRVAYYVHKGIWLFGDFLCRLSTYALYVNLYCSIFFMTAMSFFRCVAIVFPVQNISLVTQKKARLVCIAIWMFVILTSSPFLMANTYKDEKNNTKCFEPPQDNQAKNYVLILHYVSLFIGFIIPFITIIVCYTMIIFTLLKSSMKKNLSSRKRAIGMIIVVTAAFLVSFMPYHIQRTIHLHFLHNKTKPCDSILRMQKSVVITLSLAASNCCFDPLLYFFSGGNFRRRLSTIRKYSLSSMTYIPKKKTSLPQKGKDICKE
Sequence of human Adenosine A1 Receptor (AdoRA1), ADORA1 (gene 134) (P30542 whole entry, looked up): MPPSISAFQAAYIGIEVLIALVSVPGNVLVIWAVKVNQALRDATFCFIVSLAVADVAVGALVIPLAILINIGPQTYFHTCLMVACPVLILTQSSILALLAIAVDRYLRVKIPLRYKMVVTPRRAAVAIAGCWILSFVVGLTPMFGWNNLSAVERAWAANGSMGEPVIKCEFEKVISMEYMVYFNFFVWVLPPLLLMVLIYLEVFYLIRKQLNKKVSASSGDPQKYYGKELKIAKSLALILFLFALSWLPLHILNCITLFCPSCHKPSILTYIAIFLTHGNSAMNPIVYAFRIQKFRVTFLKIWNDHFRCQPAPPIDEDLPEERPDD

On to `Nc1nc(N)c2nc(CNc3ccc(C(=O)N[C@@H](CCC(=O)O)C(=O)O)cc3)cnc2n1`, for which the results for the concentration at half-maximal activity (AC50) in assay [1] and in assay [3] were 6.28 µM (active) and 18.3 µM (active), respectively. In assay [2], the call was inactive.

On to `CCOc1ccc2c(c1)C(C)=CC(C)(C)N2`, for which the result in assay [4] was inactive.

Turning to `NCC1(Cc2noc(=O)[nH]2)CCCCC1`, the result in assay [5] was inactive.

As to `CNCc1cc(F)ccc1Oc1ccc(Cl)c(Cl)c1`, the AC50 was 25 µM (active) in assay [6] and 12.7 µM (active) in [7].

For the molecule `NC(=O)Cn1c(=O)cc(CCN2CCN(c3nccc4sccc34)CC2)c2ccc(F)cc21`, the AC50 was 777 nM (active) in assay [8]; 2.29 nM (active) in assay [9]; 0.834 µM (active) in assay [1]; 214 nM (active) in assay [10]; 0.0155 µM (active) in assay [11]; 2.03 µM (active) in [12]. The AC50 is 1.38 µM (active) in assay [13]; 0.666 µM (active) in assay [14]; 8.69 µM (active) in assay [15]; 0.023 µM (active) in assay [2]; 0.926 µM (active) in [3]. Also, in assay [6], the outcome was inactive.

As for `COCCOC[C@H](CC1(C(=O)NC2CCC(C(=O)O)CC2)CCCC1)C(=O)Oc1ccc2c(c1)CCC2` (some centres undefined), the molecule was classed as inactive in assay [16] and in assay [7].

As for `Cc1ccccc1Cl`, in assay [17], the result was inactive.

Regarding `COc1cc(S(=O)(=O)O)c(C)cc1N=Nc1c(O)ccc2cc(S(=O)(=O)O)ccc12`, the result in assay [16] and in assay [7] was inactive. Moreover, the AC50 is 14.8 µM (active) in [11], 13.9 µM (active) in [14], 38.7 µM (active) in [2] and 11.4 µM (active) in assay [3].

On to `O=C(O)Cc1ccccc1Nc1c(Cl)cccc1Cl`, for which the result in assay [13], in assay [15] and in [17] was inactive.

`Nc1ccccc1N`: in assay [4], the AC50 was 975 nM (active).

Turning to `COc1cc(-c2nc(NC(=O)c3cc4cc(C)cc(C)c4n3CC(=O)O)sc2CCC2CCCCC2)c(OC)cc1Cl`, the outcome in assay [18] and in [1] was inactive.

`CCCCCCCC=O`: the AC50 in assay [18] is 613 nM (active).

Consider `Cc1ccc2ncccc2c1`, for which the molecule was classed as inactive in assay [13].

Consider `CCOC(=O)CCC(=O)OCC`, for which the call in assay [6], in assay [19], in assay [11], in assay [4], in assay [14] and in assay [15] was inactive. The result in assay [2] and in assay [3] was inactive.

In the case of `CNC(=O)[C@H]1O[C@@H](n2cnc3c(NCc4cc(Cl)ccc4OCc4cc(C)no4)ncnc32)[C@H](O)[C@@H]1N`, the AC50 in assay [16] is 25 µM (active). The molecule was called inactive in [14].

Take `C[C@]12C=CC(=O)C=C1CC[C@@H]1[C@@H]2C(=O)C[C@@]2(C)[C@H]1CC[C@]2(O)C(=O)CO`: the call in assay [8] was inactive.

With `Cc1ccc(C(C)C)c(O)c1`, in assay [8], the outcome was inactive.

As for `C=CCOC(=O)c1ccccc1C(=O)OCC=C`, the result in [19] was inactive.

Broadly, the AC50 is the concentration giving half of the maximal activity seen.
